# Rows were chosen to be rich in hits. Some 19% of all compounds tested hit in one or more screens of this group.
# HT1080 IDH1KD tx: HT-1080 IDH1 knockdown cell toxicity (counter line); HT-1080 IDH1 knockdown viability, ATP luminescence, 48 h; Potency, µM (highest dose often 46.1 µM), hits mostly cytotoxic; 2% of 360,000 active; AID 686971
#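 Assay cells: HT-1080 with IDH1 knockdown, 750 per well, RPMI/5% FBS. Exposure: 48 h at 37 °C following 2 h pre-incubation. Read: CellTiter-Glo luminescence; fitted concentration-response, curve class assigned.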
# IL-1B inflam inh: inhibitors of inflammasome signaling (IL-1 beta secretion); activity change, % at 57.5 µM; AID 743279; 4.7% of 360,000 active; THP-1 LPS/ATP IL-1B secretion, AlphaLISA, 16 h; hits give low values; in the data active = activity change below about -50%; inconclusive = mostly about -30% to -49%
#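 Secreted IL-1B measured by AlphaLISA bead assay after 16 h compound exposure of THP-1 cells; compounds (final up to 57.5 uM) added 1 h before LPS (250 ng/mL) and ATP (1.25 mM) stimulation; lower signal means less secretion.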
# TDP1 cell CPT: DT40-hTDP1 cell growth loss with CPT; Potency, µM (titrated, usually from 46.2 µM), most hits filed as inhibitors; AID 686979; 12% of 420,000 active; chicken DT40 Tdp1-/-;hTDP1 cells + 20 nM CPT, ATP luminescence, 48 h; note: nearly all actives have a fitted effect of over 55% in size
#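 Chicken DT40 Tdp1-/- cells complemented with human TDP1, 400 cells/well, exposed to compounds plus 20 nM camptothecin for at least 48 h at 37 C; viability read as ATP content by CellTiter-Glo luminescence.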
# TDP1 cell noCPT: qHTS for Inhibitors of human tyrosyl-DNA phosphodiesterase 1 (TDP1): qHTS in cells in absence of CPT; DT40 Tdp1-/- hTDP1 cells, no CPT, ATP luminescence, 48 h; AID 686978, 2013; 15% of 420,000 active; Potency, µM (doses to about 46.2 µM), usual class: inhibitors; note: nearly all actives have a fitted effect of over 55% in size
#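 Compound effects on proliferation are scored in DT40 Tdp1-/-;hTDP1 cells in the absence of CPT. ATP levels (CellTiter-Glo luminescence) are recorded after a ≥48 hr, 37 °C incubation.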
# HT1080-NT tox: kills 2HG-producing HT-1080-NT fibrosarcoma cells; HT-1080-NT fibrosarcoma viability, CellTiter-Glo ATP luminescence, 48 h; 1.6% of 360,000 active; Potency, µM (top dose mostly 46.1 µM), usual class: cytotoxic;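 note: NT is the 2HG producing partner of a matched IDH1 knockdown line; nearly all actives have a fitted effect of over 55% in size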
#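 750 cells/well, RPMI + 5% FBS; 2 h settle, compound pin-transfer, 48 h at 37 degrees C. CellTiter-Glo 10 min RT, luminescence. Normalized to DMSO and media-only wells.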
# Hits are given with their value; i = inactive; ? = inconclusive; nt = not tested or not shown; [ ] = remark or other dose. Unless noted, calls come from the whole dose curve; as a rule, active = well fitted curve in the direction sought with a large enough effect; inconclusive = small, poorly fitted or top-dose-only effect, or another doubt; inactive = no such curve, though single readings can be large; an effect the other way counts as inactive or inconclusive.
SMILES,HT1080 IDH1KD tx,IL-1B inflam inh,TDP1 cell CPT,TDP1 cell noCPT,HT1080-NT tox
COc1ccc(N2Cc3cccc(C(=O)Nc4cccc(F)c4)c3C2=O)cc1,nt,nt,i,i,nt
O=C(NC(=S)NCCN1CCOCC1)c1ccc(F)cc1,i,i,i,i,i
COc1ccc(NC(=S)Nc2cc(C)[nH]n2)cc1Cl,i,?,?,18µM,i
Cc1ccc(NC(=O)Cn2cc(S(=O)(=O)c3ccc(C)cc3)c(=O)c3cc4c(cc32)OCO4)cc1,nt,nt,i,i,nt
CN(C)c1ccc(/C=N/Nc2cccc(C(=O)O)c2)cc1,i,i,?,i,i
CCCSc1nnc(NC(=O)Nc2ccc(F)cc2)s1,11.6µM,i,20.6µM,20.6µM,?
COc1ccc(C(=O)NN2CC(O)=C(c3nc4ccccc4n3C)C2=N)cc1OC,i,i,i,i,i
O=C(C1CCCCC1)N1C[C@H](n2cc(C3CC3)nn2)[C@@H](O)C[C@@H]1c1ccc(Cl)cc1,i,i,i,i,i
COc1ccc(/C=C/c2nc3ccccc3n2Cc2ccc(OC)c(OC)c2)cc1,i,-54,?,?,i
Cc1cc(C)cc(C(=O)NC(CC(N)=O)c2ccc(N3CCCCCC3)c([N+](=O)[O-])c2)c1 (centres undefined),i,i,i,i,i
Cc1ccc2cccc(O)c2n1,nt,nt,7.08µM,7.08µM,nt
O=C1C=C(C#Cc2ccc(Oc3ccccc3)cc2)C[C@@H](c2ccc(F)cc2)C1,?,-79.8,16.4µM,11.6µM,?
c1cc(SSc2ccncc2)ccn1,i,?,?,16.4µM,i
COCC1CCCN(C(=O)c2cc(COc3ccc(C(C)=O)cc3)on2)C1 (centres undefined),i,i,i,i,i
O=C(c1ccccc1)N1CCCc2ccccc21,i,i,i,?,i
CCCc1ccc(OCc2nc(-c3ccc(NC(=O)c4ccco4)cc3)no2)cc1,?,i,?,?,?
CCN(CC)C(=O)c1ccc(S(=O)(=O)Cc2ccc(C)cc2)c([N+](=O)[O-])c1,i,-68,?,?,i
CCCC(=O)Nc1nn(C)c2nc3c(C)cccc3cc12,i,i,i,i,i
CCCCc1c(O)nc(SCC(=O)c2ccccc2)n(-c2ccccc2OC)c1=O,i,nt,i,8.2µM,i
COC(=O)c1ccc(CN2CCOc3ccc(CN4CCC(O)(c5cccnc5)CC4)cc3C2)cc1,nt,nt,i[9.04 µM],?,nt
N/C(=N\OC(=O)CC(c1ccccc1)c1ccccc1)c1cccnc1,?,?,11.6µM,?,?
O=[N+]([O-])c1ccc(C=C2c3ccccc3-c3ccccc32)cc1,nt,nt,i,17.8µM,nt
Cc1ccc(S(=O)(=O)N2CCOCC2)cc1N/N=C(\C#N)c1nc2ccccc2[nH]1,i,i,?,26µM,i
COC(=O)C1=C(C)NC(=O)/C1=C\c1cc(C)n(-c2cc(C)cc(C)c2)c1C,?,-60,?,?,i
Cc1cc(C)nc(NC(=O)CSc2nccc(C)n2)n1,i,i,i,i,i
SMILES,HT1080 IDH1KD tx,IL-1B inflam inh,TDP1 cell CPT,TDP1 cell noCPT,HT1080-NT tox
O=C(NN=Cc1c(O)ccc2ccccc12)C1CC1,12µM,i,5.8µM,5.2µM,?
Cc1cc2nc(-c3ccc(SCC(=O)N4CCOCC4)nc3)[nH]c2cc1C,?,?,25.9µM,?,?
O=[N+]([O-])c1ccc(C[n+]2ccccc2)cc1,i,i,i,i,i
CCN(CC)S(=O)(=O)c1ccc(N2CCN(C)CC2)c(NC(=O)CSCC(=O)Nc2cccc(C)c2)c1,i,i,?,?,i
COc1ccc2c3c(ccc2c1)C(=O)/C(=C/O)CC3,i,i,?,16µM,i
C[C@]12c3[nH]c4ccc(Cl)cc4c3CCN1C(=O)[C@@H](CC(=O)NCCC1=CCCCC1)C[C@@H]2C(=O)N1CCOCC1,i,i,12µM,16µM,i
C/C(=N\NC(=O)c1cc2ccccc2cc1O)c1ccccn1,?,i,1.2µM,1.3µM,?
CNC(=O)COc1ccccc1C(=O)Nc1ccccc1,nt,nt,i,i,nt
O=C(c1ccc(Cl)c(Cl)c1)N1CCC(=O)N(C(CO)Cc2ccccc2)CC1 (centres undefined),i,i,?,i,i
O=C(CCN1CCN(c2ccccc2F)CC1)c1ccc(Br)cc1,?,i,2.59µM,2.91µM,?
CC[C@]12c3[nH]c4ccc(Cl)cc4c3CCN1C(=O)[C@@H](CC(=O)NCc1ccco1)C[C@@H]2C(=O)N1CCN(C(=O)c2ccco2)CC1,i,i,16µM,21µM,i
Cc1csc(NC(=O)C2CCN(C(=O)CSc3nnc(C)n3Cc3ccccc3)CC2)n1,i,i,i,i,i
Cc1oc(-c2cccc(Cl)c2)nc1CN1CCC(C(=O)NCCCN2CCN(c3ccccc3F)CC2)CC1,nt,nt,2.91µM,3.66µM,nt
CN(C)Cc1ccccc1C(O)(c1ccccc1)c1ccccc1,i,-71,29µM,?,?
O=C1C=C(c2ccc(Cl)c(C(F)(F)F)c2)C[C@@H](c2ccc(Cl)cc2)C1,i,i,?,?,i
Cc1cccc(Cn2c(SCc3ccc(C(=O)NCCc4ccccc4)cc3)nc3ccncc32)c1,nt,nt,?,13µM,nt
Cc1nn(C)c(C)c1Nc1ccc(N2C(=O)C3CC=CCC3C2=O)cc1[N+](=O)[O-] (centres undefined),i,i,?,?,i
Cc1ccc(/C=C/C(=O)OCC(=O)NC(=O)NCc2ccco2)cc1,i,i,i,i,i
CC(C)[C@H](NC(=O)[C@H](Cc1ccccc1)n1c(=O)[nH]c2ccccc2c1=O)C(=O)N1CCC[C@H]1C(=O)O,i,i,i,i,i
COC(=O)C(C)N1C(=O)S/C(=C\c2cc(C)n(-c3ccccn3)c2C)C1=O (centres undefined),i,i,13µM,?,i
O=C(NNC(=O)c1ccc2ccccc2n1)c1ccc(O)cc1,i,i,?,?,i
CCOc1ccc(NC(=O)CCCc2nc(-c3cccc(OC)c3)no2)cc1,nt,nt,?,20.6µM,nt
CC1CCN(S(=O)(=O)c2ccc3nc(-c4ccccn4)cc(C(=O)NCCN(C)Cc4ccccc4)c3c2)CC1,i,i,7.31µM,5.8µM,i
CCc1ccc(NCc2cc3c(C)nn(-c4ccccc4)c3[nH]c2=O)cc1,i,i,21µM,13µM,?
Clc1cccc(-n2cc(-c3ccccc3)c3c(N4CCCCC4)ncnc32)c1,nt,nt,16.4µM,23.1µM,nt
CCc1ccc(C2=CC(c3c(F)cccc3Cl)n3c(nc4ccccc43)N2)cc1 (centres undefined),nt,nt,18.4µM,7.31µM,nt
Cc1sc(NC(=O)c2cccs2)nc1-c1ccccc1,i,?,23.1µM,?,i
CCCCCCN1C[C@H](n2cc(C3CC3)nn2)[C@@H](O)C[C@@H]1c1ccccc1,?,i,21µM,9.2µM,?
